# In all, about 5,500 compounds went through this assay and about 2,000 (36%) were called active. Another 18% or so got no clear call; they are omitted. The list shows a part of the results. A number with no mark means an inactive call. No stated cut-off is given here; in the data, active means normalized growth mostly below about 0.91 (no sharp cut-off); inconclusive means no clear call, values can overlap the other calls; inactive means mostly above about 0.92.
# Test: chemical genetic growth profiling, strain panel (AID 1159580);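 further: tested at 20 µM; growth read once vehicle control cultures reached saturation at 30 °C; 1 = growth at the plate median or of vehicle wells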
# Settings: S. cerevisiae deletion strains, growth OD
# [1] = locus YAL013W, strain DEP1, stronger effect = lower value
# [2] = locus YBR229C, strain ROT2, stronger effect = lower value
# [3] = locus YCL061C, strain MRC1, stronger effect = lower value
# [4] = locus YDL101C, strain DUN1, stronger effect = lower value
# [5] = locus YDR150W, strain NUM1, stronger effect = lower value
# [6] = locus YEL061C, strain CIN8, stronger effect = lower value
# [7] = locus YGR078C, strain PAC10, stronger effect = lower value
# [8] = locus YHR030C, strain SLT2, stronger effect = lower value
# [9] = locus YHR087W, strain rtc3, stronger effect = lower value
# [10] = locus YJR043C, strain POL32, stronger effect = lower value
# [11] = locus YJR075W, strain HOC1, stronger effect = lower value
# [12] = locus YLR039C, strain RIC1, stronger effect = lower value
# [13] = locus YLR058C, strain SHM2 (second series), stronger effect = lower value
# [14] = locus YLR085C, strain ARP6, stronger effect = lower value
# [15] = locus YLR262C, strain YPT6, stronger effect = lower value
# [16] = locus YML094W, strain GIM5, stronger effect = lower value
# [17] = locus YMR219W, strain ESC1, stronger effect = lower value
# [18] = locus YMR263W, strain SAP30, stronger effect = lower value
# [19] = locus YNL153C, strain GIM3, stronger effect = lower value
# [20] = locus YNL298W, strain CLA4 (second series), stronger effect = lower value
# [21] = locus YNL322C, strain KRE1, stronger effect = lower value
# [22] = locus YNR030W, strain Alg12, stronger effect = lower value
# [23] = locus YPL055C, strain LGE1, stronger effect = lower value
# [24] = locus YPL241C, strain CIN2, stronger effect = lower value
# [25] = locus YPR135W, strain CTF4, stronger effect = lower value
smiles,measurement,setting,value
Fc1cccc(Cl)c1Cn1nnc(N2CCCCC2)n1,normalized growth,[1],0.973
same,normalized growth,[2],0.96
same,normalized growth,[3],0.977
same,normalized growth,[4],0.992
same,normalized growth,[5],1.01
same,normalized growth,[6],0.966
same,normalized growth,[7],0.946
same,normalized growth,[8],0.444 (active)
same,normalized growth,[9],0.941
same,normalized growth,"locus YJL187C, strain SWE1, stronger effect = lower value",0.969
same,normalized growth,[10],0.982
same,normalized growth,[11],0.914
same,normalized growth,[12],0.851
same,normalized growth,[13],0.969
same,normalized growth,[14],0.762 (active)
same,normalized growth,[15],0.881
same,normalized growth,[16],0.918
same,normalized growth,[17],0.962
same,normalized growth,[18],0.976
same,normalized growth,"locus YMR307W, strain GAS1, stronger effect = lower value",0.825
same,normalized growth,[19],0.962
same,normalized growth,[20],0.984
same,normalized growth,[21],0.961
same,normalized growth,[22],0.926
same,normalized growth,[23],0.959
same,normalized growth,[24],0.909
same,normalized growth,[25],0.534 (active)
ON(Cc1c(F)cccc1Cl)Cc1c(F)cccc1Cl,normalized growth,[1],0.985
same,normalized growth,[2],1.01
same,normalized growth,[3],0.997
same,normalized growth,[4],0.978
same,normalized growth,[5],0.951
same,normalized growth,[6],1.02
same,normalized growth,[7],0.979
same,normalized growth,[8],0.989
same,normalized growth,[9],0.986
same,normalized growth,[10],1.01
same,normalized growth,[11],0.986
same,normalized growth,[12],0.816
same,normalized growth,[13],1
same,normalized growth,[14],0.987
same,normalized growth,[15],0.829
same,normalized growth,[16],1.01
same,normalized growth,[17],0.988
same,normalized growth,[18],0.992
same,normalized growth,[19],0.976
same,normalized growth,[20],1.01
same,normalized growth,[21],0.987
same,normalized growth,[22],0.993
same,normalized growth,"locus YOL006C, strain TOP1, stronger effect = lower value",0.966
same,normalized growth,[23],1.02
same,normalized growth,[24],1
same,normalized growth,[25],0.852
COc1ccccc1NC(=O)Nc1nn(C)c2cccc(OC)c12,normalized growth,"locus YAR019C, strain CDC15, stronger effect = lower value",0.917
same,normalized growth,"locus YBL105C, strain PKC1, stronger effect = lower value",0.918
same,normalized growth,"locus YBR135W, strain CKS1, stronger effect = lower value",0.933
same,normalized growth,"locus YBR136W, strain MEC1, stronger effect = lower value",0.919
same,normalized growth,"locus YBR160W, strain CDC28, stronger effect = lower value",0.932
same,normalized growth,"locus YDL017W, strain CDC7, stronger effect = lower value",0.924
same,normalized growth,"locus YDL028C, strain MPS1, stronger effect = lower value",0.938
same,normalized growth,[4],0.951
same,normalized growth,"locus YDL108W, strain KIN28, stronger effect = lower value",0.924
same,normalized growth,"locus YDL132W, strain cdc53, stronger effect = lower value",0.925
same,normalized growth,"locus YDL214C, strain PRR2, stronger effect = lower value",0.843
same,normalized growth,"locus YDR052C, strain DBF4, stronger effect = lower value",0.94
same,normalized growth,"locus YDR054C, strain cdc34, stronger effect = lower value",0.879
same,normalized growth,"locus YDR226W, strain ADK1, stronger effect = lower value",0.938
same,normalized growth,"locus YDR477W, strain SNF1, stronger effect = lower value",0.781
same,normalized growth,"locus YER123W, strain YCK3, stronger effect = lower value",0.811
same,normalized growth,"locus YER133W, strain GLC7, stronger effect = lower value",0.731
same,normalized growth,"locus YFL009W, strain cdc4, stronger effect = lower value",0.94
same,normalized growth,"locus YFL029C, strain CAK1, stronger effect = lower value",0.914
same,normalized growth,"locus YFR003C, strain YPI1, stronger effect = lower value",0.924
same,normalized growth,"locus YFR019W, strain FAB1, stronger effect = lower value",0.907
same,normalized growth,"locus YFR028C, strain CDC14, stronger effect = lower value",0.93
same,normalized growth,"locus YGR040W, strain KSS1, stronger effect = lower value",0.766
same,normalized growth,"locus YGR052W, strain FMP48, stronger effect = lower value",0.845
same,normalized growth,"locus YGR092W, strain DBF2, stronger effect = lower value",0.81
same,normalized growth,[8],0.637 (active)
same,normalized growth,"locus YHR079C, strain IRE1, stronger effect = lower value",0.815
same,normalized growth,"locus YHR082C, strain KSP1, stronger effect = lower value",0.843
same,normalized growth,"locus YHR205W, strain SCH9, stronger effect = lower value",0.835
same,normalized growth,"locus YIL147C, strain SLN1, stronger effect = lower value",0.935
same,normalized growth,"locus YJL095W, strain BCK1, stronger effect = lower value",0.687
same,normalized growth,"locus YJL128C, strain PBS2, stronger effect = lower value",0.953
same,normalized growth,"locus YJL157C, strain FAR1, stronger effect = lower value",0.816
same,normalized growth,"locus YJR016C, strain ILV3, stronger effect = lower value",0.928
same,normalized growth,"locus YJR066W, strain TOR1 (second series), stronger effect = lower value",0.794
same,normalized growth,"locus YJR066W, strain TOR1, stronger effect = lower value",0.775
same,normalized growth,"locus YKL048C, strain ELM1, stronger effect = lower value",0.93
same,normalized growth,"locus YKL067W, strain YNK1, stronger effect = lower value",0.866
same,normalized growth,"locus YKL101W, strain HSL1, stronger effect = lower value",0.855
same,normalized growth,"locus YKL193C, strain SDS22, stronger effect = lower value",0.914
same,normalized growth,"locus YKL203C, strain TOR2, stronger effect = lower value",0.776
same,normalized growth,"locus YLR113W, strain HOG1, stronger effect = lower value",0.599 (active)
same,normalized growth,"locus YLR133W, strain CKI1, stronger effect = lower value",0.818
same,normalized growth,"locus YLR403W, strain SFP1, stronger effect = lower value",0.649 (active)
same,normalized growth,"locus YML070W, strain DAK1, stronger effect = lower value",0.824
same,normalized growth,"locus YMR001C, strain CDC5, stronger effect = lower value",0.902
same,normalized growth,"locus YMR205C, strain PFK2 (second series), stronger effect = lower value",0.863
same,normalized growth,"locus YMR277W, strain FCP1, stronger effect = lower value",0.918
same,normalized growth,"locus YNL006W, strain LST8, stronger effect = lower value",0.933
same,normalized growth,"locus YNL020C, strain ARK1, stronger effect = lower value",0.818
same,normalized growth,"locus YNL161W, strain CBK1, stronger effect = lower value",0.929
same,normalized growth,"locus YNL183C, strain NPR1, stronger effect = lower value",0.745
same,normalized growth,"locus YNL207W, strain RIO2, stronger effect = lower value",0.91
same,normalized growth,"locus YNL222W, strain SSU72, stronger effect = lower value",0.929
same,normalized growth,"locus YNL307C, strain MCK1 (second series), stronger effect = lower value",0.827
same,normalized growth,"locus YOL078W, strain AVO1, stronger effect = lower value",0.914
same,normalized growth,"locus YOL136C, strain PFK27, stronger effect = lower value",0.81
same,normalized growth,"locus YOR061W, strain CKA2, stronger effect = lower value",0.866
same,normalized growth,"locus YOR119C, strain RIO1, stronger effect = lower value",0.8
same,normalized growth,"locus YOR231W, strain MKK1, stronger effect = lower value",0.734
same,normalized growth,"locus YOR329C, strain SCD5, stronger effect = lower value",0.933
same,normalized growth,"locus YPL031C, strain PHO85, stronger effect = lower value",0.724
same,normalized growth,"locus YPL153C, strain RAD53, stronger effect = lower value",0.742
same,normalized growth,"locus YPL204W, strain HRR25, stronger effect = lower value",0.719
same,normalized growth,"locus YPL209C, strain IPL1, stronger effect = lower value",0.943
same,normalized growth,"locus YPL256C, strain CLN2, stronger effect = lower value",0.73 (active)
same,normalized growth,"locus YPR025C, strain CCL1, stronger effect = lower value",0.926
same,normalized growth,"locus YPR106W, strain ISR1, stronger effect = lower value",0.916
same,normalized growth,"locus YPR111W, strain DBF20, stronger effect = lower value",0.919
same,normalized growth,"strain NNK1, stronger effect = lower value",0.908
same,normalized growth,"strain TSCII, stronger effect = lower value",0.915
COc1ccccc1NC(=O)N1CCCN(C(=O)c2cccs2)CC1,normalized growth,[1],1.01
same,normalized growth,[2],1.02
same,normalized growth,[3],1.02
same,normalized growth,[4],1.03
same,normalized growth,"locus YDL134C, strain PPH21, stronger effect = lower value",1.01
same,normalized growth,[5],1.05
same,normalized growth,[6],0.994
same,normalized growth,[7],1.01
same,normalized growth,"locus YGR229C, strain SMI1, stronger effect = lower value",1.01
same,normalized growth,[8],1.03
same,normalized growth,[9],0.986
same,normalized growth,[10],1.02
same,normalized growth,[11],1.02
same,normalized growth,"locus YKL190W, strain CNB1, stronger effect = lower value",1.01
same,normalized growth,[12],1.05
same,normalized growth,[13],1
same,normalized growth,[14],1.03
same,normalized growth,[15],1.02
same,normalized growth,[16],1.02
same,normalized growth,[17],1.01
same,normalized growth,[18],1.04
same,normalized growth,[19],1.01
same,normalized growth,[20],1.04
same,normalized growth,[21],1.01
same,normalized growth,[22],1.02
same,normalized growth,[23],1.01
same,normalized growth,[24],1.05
same,normalized growth,[25],1.04

# Reference: PubChem BioAssay AID1159580 (chemical genetic matrix, 2015)
